Experimental data: PubChem BioAssay
The source made the active and inactive calls. No rule for the calls is given here.

The compounds below were run against Protein kinase 7 (PK7), Plasmodium falciparum 3D7 (PF3D7_0213400) (UniProt Q7YTF7) (assay: inhibition of Plasmodium PK7 catalytic activity – biochemical, TCAMS antimalarial set, Kinase-Glo luminescence (AID 1159587)). Details: recombinant PfPK7, Kinase-Glo ATP depletion luminescence.
Protein kinase 7 (PK7), Plasmodium falciparum 3D7 (PF3D7_0213400), sequence (Q7YTF7 1-343): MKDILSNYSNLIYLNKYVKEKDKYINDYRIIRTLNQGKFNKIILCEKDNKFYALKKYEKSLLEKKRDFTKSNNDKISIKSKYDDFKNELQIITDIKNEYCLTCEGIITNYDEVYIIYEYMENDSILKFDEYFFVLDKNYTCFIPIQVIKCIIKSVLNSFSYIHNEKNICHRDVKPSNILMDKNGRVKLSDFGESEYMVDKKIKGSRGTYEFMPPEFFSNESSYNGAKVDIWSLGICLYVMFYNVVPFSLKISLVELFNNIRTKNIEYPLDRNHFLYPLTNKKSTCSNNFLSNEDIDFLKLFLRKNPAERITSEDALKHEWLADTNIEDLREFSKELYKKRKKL

outcome, inactive:
CCN1CCC(N(Cc2ccc(-c3ccc(C(F)(F)F)cc3)cc2)C(=O)Cn2c(CCc3cccc(F)c3F)cc(=O)c3c2CCC3)CC1, Cc1cc(=O)c2cc(Oc3cccc(OC(F)(F)F)c3)ccc2[nH]1, COc1ccc(CCn2c(=N)c(C(=O)NC3CCCC3)cc3c(=O)n4ccccc4nc32)cc1, COc1cc(CCON2C(N)=NC(N)=NC2(C)C)cc(OC)c1OC, CSC1=NC(=Nc2ccccc2C)C2(CCC(C(C)(C)C)CC2)N1c1ccccc1Cl (stereo not given), COc1ccc(-c2cnc3ccc(NCc4ccc(F)cc4)nn23)cc1OC, CNC(=O)c1cnc(Nc2ccc(N3CCN(C)CC3)c(C)c2)nc1NC, CCNc1cc(C)nc(Nc2ccccc2)n1, Oc1cc(Nc2ccnc3ccc(I)cc23)c(F)cc1Cl, c1ccc(-c2cccnn2)cc1, CC(C)C[C@H](Nc1ccnc(NCC2CCCCC2)n1)C(=O)NCCc1ccccc1, COc1ccc(CNc2ncc(-c3ccsc3)c(-c3nccs3)n2)cc1OC, O=C(CCc1cnc[nH]1)Nc1cccc(-c2ccc(-c3nc4ccccc4[nH]3)s2)c1, CCc1cc2c(=O)c(-c3nc(C)cs3)c([C@H](N)Cc3ccc(O)cc3)oc2cc1O, O=C(Nc1ccccc1)N(Cc1ccccc1-c1cccc(CNCCc2ccccc2)c1)C1CCN(Cc2ccccc2)CC1, Cc1cccc2c(N=NC(=S)N(C)C)c(O)[nH]c12, COc1cc(OC)cc(-c2nc3c(C#N)c(OCCN(C)C)ccc3[nH]2)c1, c1cc(-c2ccc(CNC3CC3)cc2)cc(-c2nc3ccccc3[nH]2)c1, O=C(Nc1ccccc1)OCCOc1ccc(CC2SC(=O)NC2=O)cc1 (stereo not given), O=C(C=CC(=O)N1CCCCC1)NCc1ccccc1, CCNc1cc(C(=O)N[C@@H](Cc2ccccc2)[C@H](O)CNCCc2ccccc2)cc(N2CCCCS2(=O)=O)c1, O=C(Nc1ccc(-c2cccc(-c3nc4ccc(C(F)(F)F)cc4[nH]3)c2)cc1)c1csnn1, O=C(C=Cc1ccc(Cl)c(Cl)c1)NCCCCCN1CCCC(CCCNC(=O)[C@@H]2C[C@H]2c2ccccc2)C1 (stereo not given in full), CNCCNCc1cccc(-c2ccc(-c3nc4ccccc4[nH]3)s2)c1, Fc1cc(Cl)ccc1Nc1ccnc2cc(I)ccc12, CCOc1cc(C(=O)NC2CC(C)(C)NC(C)(C)C2)ccc1-c1nc2ccc(Cl)cc2[nH]1, CC(=O)Nc1ccc(C(=O)Nc2cccc(-c3cccc(-c4nc5ccc(C(F)(F)F)cc5[nH]4)c3)c2)cn1, CCNc1cc(C(=O)N[C@@H](Cc2ccccc2)[C@H](O)CNC2CCCCC2)cc(N2CCCCS2(=O)=O)c1, Cc1nc(Nc2ccncc2)cc(-c2ccncc2)n1, Cc1cccc2[nH]c(-c3cccc(-c4ccc(NC(=O)Cc5ccccn5)cc4)c3)nc12, Cc1ncc([N+](=O)[O-])n1CCOC(=O)NC(Nc1ccc(Br)cc1)C(Cl)(Cl)Cl (stereo not given), CC(C)(C)C1CC(=O)C[C@@H]2C(=O)N(c3ccc(Br)cc3)C(=O)[C@H]12 (stereo not given in full), CC(C)CNCc1ccc(-c2cccc(CNC3CCN(Cc4ccccc4)CC3)c2)cc1, COC(=O)CCCCOc1c(OC)cc(Cc2cnc(N)nc2N)cc1OC, Cc1nc(-c2ccc(-c3ccc(NC(=O)c4coc5ccc(N6C[C@@H](C)N(C)[C@@H](C)C6)cc45)cc3)c(C)c2)no1, COC(=O)Cc1ccc(N)c2ccccc12, Oc1ccc(CCCNc2nc(NCc3cccc4ccccc34)nc(NC3CCNCC3)n2)cc1, CCCCC(NCC)c1ccc(OCCOc2ccc(C(CCCC)NCC)cc2)cc1 (stereo not given), CN1CCC(NCc2ccc(-c3ccc(C(F)(F)F)cc3)cc2)CC1, CC(=O)Nc1ccc(CN2CCC(NC(=O)c3ccc(-c4cccc(C(F)(F)F)c4)s3)CC2)cc1
